From article PMC10726135, “HNF4α isoforms regulate the circadian balance between carbohydrate and lipid metabolism in the liver”
Over roughly 18,000 sequences, “log2 normalized intensity” has its median near 0.39; the highest 2% begin near 6.6. The full list was thinned out, with the highest values kept by preference.

What follows are sequences tested against T1, HNF4alpha2 (COS-7 nuclear extract) (Homo sapiens, UniProt P41235 1-474) (assay: protein-binding microarray; COS-7 nuclear extract on double-stranded Agilent 4x180k PBM; binding buffer, salt, pH and temperature not given in the material; high values mean tight binding). Settings: chain copies: 2; label: 3' end of strand 1 on the slide; dsDNA, one strand shown.
T1 sequence: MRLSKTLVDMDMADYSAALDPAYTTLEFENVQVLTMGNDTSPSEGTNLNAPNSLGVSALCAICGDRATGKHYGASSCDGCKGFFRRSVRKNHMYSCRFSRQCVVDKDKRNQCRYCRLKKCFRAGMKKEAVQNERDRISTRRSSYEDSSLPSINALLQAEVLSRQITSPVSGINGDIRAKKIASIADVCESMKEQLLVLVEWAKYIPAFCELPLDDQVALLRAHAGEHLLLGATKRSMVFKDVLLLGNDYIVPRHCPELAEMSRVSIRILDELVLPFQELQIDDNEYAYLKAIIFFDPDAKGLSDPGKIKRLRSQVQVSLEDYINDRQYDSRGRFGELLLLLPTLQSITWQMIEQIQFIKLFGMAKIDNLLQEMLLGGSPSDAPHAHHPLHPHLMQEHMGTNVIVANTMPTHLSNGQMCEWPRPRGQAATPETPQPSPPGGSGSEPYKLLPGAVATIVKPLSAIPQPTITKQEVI
Procedure, shortened: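 COS-7 cells were transiently transfected by CaPO4 with an expression vector for a human HNF4α isoform, and nuclear extracts were prepared from them. The extracts were applied to a custom Agilent SurePrint G3 4x180k array of double-stranded ~60-nt oligonucleotides, with ~44,000 test sequences spotted in quadruplicate. An Agilent G2565CA scanner imaged bound HNF4α at 2-µm resolution. Binding signal is the background-corrected, normalized gProcessedSignal from Agilent software.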

Sequence | binding signal [log2 normalized intensity]
CCTGTTTGACCTTCGAACCCTTGCCATTTAGCCTAGGGAGATTAGAGTATCGGTCGA | 7.04
GTCAGTTGATAAACAGATAACTGGGGGCAAGCCTAGGGAGATTAGAGTATCGGTCGA | 0.764
TTAGCCCAGTGAGACCCATTTTGGACTTTGGCCTAGGGAGATTAGAGTATCGGTCGA | 6.34
TAGCTTTAGCCGGACTTTGTCCTTTGATTTGCCTAGGGAGATTAGAGTATCGGTCGA | 6.43
TAACTTACAGTGCACTTTGACCGCTCATTTGCCTAGGGAGATTAGAGTATCGGTCGA | 5.83
CAAATTGCTGACTTTCTGTGTCTTGGCAGTGCCTAGGGAGATTAGAGTATCGGTCGA | 1.59
ATTTCTAGGTTTGATCTTTGCCCTACAATTGCCTAGGGAGATTAGAGTATCGGTCGA | 5.51
GAGAGAGAGAGAGGTGGGCAAAGGTCTCAAGCCTAGGGAGATTAGAGTATCGGTCGA | 2.55
CTTTGGACTTTCAAAAGTTAAGGTCAAGACGCCTAGGGAGATTAGAGTATCGGTCGA | 1.94
TGTGTTTCCACAAACACAGATCAGATATGAGCCTAGGGAGATTAGAGTATCGGTCGA | -0.462
GGCTTGATCCCTGAACTTTGCTCCCACCCTGCCTAGGGAGATTAGAGTATCGGTCGA | 5.57
AGATCATCCTGCAGTTCCTGATCTTTGACCGCCTAGGGAGATTAGAGTATCGGTCGA | 7.04
ACACACACATTGCAGTATGCCCCCCCACCCGCCTAGGGAGATTAGAGTATCGGTCGA | 6.13
ATAATTCAGTTTCATTGCACTTTGCCCTCTGCCTAGGGAGATTAGAGTATCGGTCGA | 8.65
TTCTGCCTTATCAGCGGCCCTGTGCTGCCCGCCTAGGGAGATTAGAGTATCGGTCGA | 0.0914
CAAAGGGTCAAGTTCAGATCCTGGCCATGCGCCTAGGGAGATTAGAGTATCGGTCGA | 0.748
TATCTTCTTTCAGTGTTGACCTTTGAACATGCCTAGGGAGATTAGAGTATCGGTCGA | 8.83
CTCTGTGCTCCCAGTTCCCTCATTAGTAACGCCTAGGGAGATTAGAGTATCGGTCGA | 1.33
AGATTTGAATATGTACATGGACTTTGAACCGCCTAGGGAGATTAGAGTATCGGTCGA | 10.3
CTCTGCAAACATTTATTTTGTGTGCTAGATGCCTAGGGAGATTAGAGTATCGGTCGA | 1.54

Sequence | binding signal [log2 normalized intensity]
ACAGCCTTTTGAGTTTCTACCATAGACCCTGCCTAGGGAGATTAGAGTATCGGTCGA | 1.05
GCCAATTCAGCAAACAAAGGCACTTCTCTCGCCTAGGGAGATTAGAGTATCGGTCGA | -0.96
TGTGAGTCCAGTTGAATGATGGCGAGTGTGGCCTAGGGAGATTAGAGTATCGGTCGA | 1.62
TTAGAGAAAGGGTCAAAGGTTAAGCCATTGGCCTAGGGAGATTAGAGTATCGGTCGA | 5.92
CAGCCTGGAGGAGGGCGAGGCCGAGCCTCAGCCTAGGGAGATTAGAGTATCGGTCGA | -0.906
CTTTCTATCAGCTCTCCGTGGACTTTGCCCGCCTAGGGAGATTAGAGTATCGGTCGA | 9.49
TGTGGGCCTCACACCCTCTAGGGTAGATAAGCCTAGGGAGATTAGAGTATCGGTCGA | -0.451
GGGTATGAATTTAACCTTTGCTCTCTGAAAGCCTAGGGAGATTAGAGTATCGGTCGA | 5.68
TCCTCTCAAAGTCCACCCGGCCAGCAGATGGCCTAGGGAGATTAGAGTATCGGTCGA | 2.46
CTGGCAAAGCCATGAAGCAATTCTGAGCCCGCCTAGGGAGATTAGAGTATCGGTCGA | -0.972
AGAGTGAGCAGCACTTTTGGAGTTTGACCTGCCTAGGGAGATTAGAGTATCGGTCGA | 7.73
TCCTTTGGATCATGTGTCTGAGCAAGTTTCGCCTAGGGAGATTAGAGTATCGGTCGA | 2.08
TGGATCATGTGTCTGAGCAAGTTTCCTCCTGCCTAGGGAGATTAGAGTATCGGTCGA | -0.544
TGGTGCTATCTTTGCTCACTGTAACCTTTGGCCTAGGGAGATTAGAGTATCGGTCGA | 3.78
GACCTTTGCCCTCTGGCCCTTAAAGGCTTTGCCTAGGGAGATTAGAGTATCGGTCGA | 6.99
TTGGTCTGCTGAGTCTCATGATTAGATTGAGCCTAGGGAGATTAGAGTATCGGTCGA | 0.746
CTGAGCCTCAGAACCATTTGTGAGGATGGGGCCTAGGGAGATTAGAGTATCGGTCGA | -0.528
TTCTCCAGGAAGTTCAGGCCTCGGCTTCATGCCTAGGGAGATTAGAGTATCGGTCGA | -0.98
AGGGTCTTTGCAACTGTGTGTGGCCTGCACGCCTAGGGAGATTAGAGTATCGGTCGA | 1.38
CTTTGGACTTGAATTATCCTTATGGTCTCTGCCTAGGGAGATTAGAGTATCGGTCGA | 0.855

Sequence | binding signal [log2 normalized intensity]
CCTTGGATCTCCTGCACCTGAACTTTGCTCGCCTAGGGAGATTAGAGTATCGGTCGA | 6.35
AGCAGGCAGAGGTCAATGTCCACACCCCAGGCCTAGGGAGATTAGAGTATCGGTCGA | 4.6
GGAGGACTTTGGAATGGCAGTGCTTGTCCAGCCTAGGGAGATTAGAGTATCGGTCGA | 1.83
GATGTTGGGAGGAGTGGACTTTGATCTCAGGCCTAGGGAGATTAGAGTATCGGTCGA | 8.9
TTCCTGAAGATCGCAGACTTTGGACTCTGCGCCTAGGGAGATTAGAGTATCGGTCGA | 7.83
CCATAGCGAAGCCGGCGGCGGAATGCTTGTGCCTAGGGAGATTAGAGTATCGGTCGA | -0.837
TCTAAGACATAACACAGGTGACCTTTGCTCGCCTAGGGAGATTAGAGTATCGGTCGA | 8.37
ATGTTAGTCTTGAGTCCCAAAGTCCAAAGGGCCTAGGGAGATTAGAGTATCGGTCGA | 5.42
GCATTAACATCAACATGGACTTTGAGTCATGCCTAGGGAGATTAGAGTATCGGTCGA | 6.21
TGAACAATTGATTTATAGCCTTTTTGCCCAGCCTAGGGAGATTAGAGTATCGGTCGA | 1.29
TTTCATTCCACTGACTTGCAACCTTTGCCCGCCTAGGGAGATTAGAGTATCGGTCGA | 6.76
AAAGGTCATTTCTGCTTGCAACCAAAGGAGGCCTAGGGAGATTAGAGTATCGGTCGA | 1.52
GTCCCAGTAGATAACTTCAAGGAGCTCGGCGCCTAGGGAGATTAGAGTATCGGTCGA | -0.627
AGCCCCAACCCACTGTTGCCCCTTCCAAAGGCCTAGGGAGATTAGAGTATCGGTCGA | 4.68
TTCTGGTCAAAGGTCAATGAAGCTCTTGCTGCCTAGGGAGATTAGAGTATCGGTCGA | 5.65
TGCTTCCAAGTTATGCAGACCTTTGCCCTTGCCTAGGGAGATTAGAGTATCGGTCGA | 7.17
CATGAAGGTCTCCTTGACTTCAAAGGCATTGCCTAGGGAGATTAGAGTATCGGTCGA | 0.693
GGGGAGGGCATGGACTTTGGAATTAAGGAGGCCTAGGGAGATTAGAGTATCGGTCGA | 5.45
